This note sets out measurements from PubChem BioAssay.

The term inhibition denotes the drop in the measured response relative to a control, in per cent.

Values without a mark were called inactive. For some of these results: Potency and affinity values are given separately. The source made the active and inactive calls. Unless noted, no rule for the calls is given here.

The nature of test [1]: antimalarial activity against Dd2 strain (AID 2302;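 active = growth inhibition above 50% at the single 2 µM test dose, taken to imply half-maximal potency below 2 µM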;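 also: 0% = DMSO untreated growth and 100% = chloroquine plus artemisinin killed control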). The conditions noted are these: P. falciparum Dd2 in RBCs, LDH growth readout, 72 h; at 2 µM; active compounds read high.
A short description of test [2]: human hepatoma cell viability loss – ATP luminescence, cytotoxicity control for P. falciparum antimalarial project, primary screen (AID 2303;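 active = inhibition above 50%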;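 also: 0% = DMSO wells and 100% = digitonin-killed cells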). Conditions: HepG2 viability, 24-48 h, at 10 µM, active compounds read high.
The target in test [3] is L-lactate dehydrogenase (Plasmodium falciparum (isolate CDC / Honduras)) (UniProt Q27743). The experiment in a line: PfLDH activity inhibition – cell lysate, 3D7 strain, counter-screen for P. falciparum growth inhibition project (AID 2304).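 Also: 0% = vehicle and 100% = reference inhibitor.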 Conditions: P. falciparum 3D7 crude extract, LDH APAD/NBT absorbance; at 2 µM; active compounds read high. (In general: Counterscreens check selectivity or assay interference.)
Sequence of L-lactate dehydrogenase (Plasmodium falciparum (isolate CDC / Honduras)) (Q27743 whole entry, looked up): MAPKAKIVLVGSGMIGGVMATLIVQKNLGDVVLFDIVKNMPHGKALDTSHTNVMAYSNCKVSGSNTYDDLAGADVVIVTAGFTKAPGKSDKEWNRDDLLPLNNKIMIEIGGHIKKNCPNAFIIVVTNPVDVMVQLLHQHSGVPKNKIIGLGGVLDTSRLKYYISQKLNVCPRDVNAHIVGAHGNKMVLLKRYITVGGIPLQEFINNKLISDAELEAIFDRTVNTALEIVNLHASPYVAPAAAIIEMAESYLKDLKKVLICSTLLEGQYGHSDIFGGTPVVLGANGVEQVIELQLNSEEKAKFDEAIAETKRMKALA

Test [4] can be described thus: inhibition of 3D7 malaria parasite growth – strain 3D7 (AID 2306).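 Also: 0% = DMSO wells and 100% = chloroquine plus artemisinin control wells.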 Conditions: P. falciparum 3D7 erythrocytic growth, LDH absorbance, 72 h; at 2 µM; active compounds read high.
Test [5] deals with Calcium-dependent protein kinase 1 (Plasmodium falciparum (isolate 3D7)) (UniProt P62344). Put plainly: PfCDPK1 kinase inhibitors, biochemical, TCAMS library (AID 1159585; cut-off not given, nearly all actives have IC50 up to about 0.98 µM;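 also: inhibitors leave more ATP so luminescence rises with inhibition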). The conditions noted are these: recombinant PfCDPK1, Kinase-Glo ATP depletion luminescence.
Sequence of Calcium-dependent protein kinase 1 (Plasmodium falciparum (isolate 3D7)) (P62344 whole entry, looked up): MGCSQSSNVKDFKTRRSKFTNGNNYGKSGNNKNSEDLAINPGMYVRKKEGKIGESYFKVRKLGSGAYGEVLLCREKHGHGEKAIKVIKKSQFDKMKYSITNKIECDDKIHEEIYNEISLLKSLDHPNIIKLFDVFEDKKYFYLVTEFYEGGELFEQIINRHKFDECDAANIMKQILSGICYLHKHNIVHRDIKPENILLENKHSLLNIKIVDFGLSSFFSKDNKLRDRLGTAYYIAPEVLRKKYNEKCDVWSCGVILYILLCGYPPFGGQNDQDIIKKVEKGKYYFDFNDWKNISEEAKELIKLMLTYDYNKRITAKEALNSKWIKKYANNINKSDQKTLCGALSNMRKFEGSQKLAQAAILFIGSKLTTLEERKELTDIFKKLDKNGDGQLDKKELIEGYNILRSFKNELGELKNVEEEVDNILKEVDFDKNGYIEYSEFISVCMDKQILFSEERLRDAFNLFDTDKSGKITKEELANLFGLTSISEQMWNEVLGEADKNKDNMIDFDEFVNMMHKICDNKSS
Test [6] deals with Plasmodium falciparum protein kinase 6 (PK6, PF3D7_1337100) (UniProt Q8IDW1). The experiment in a line: PfPK6 kinase inhibitors, biochemical, TCAMS library (AID 1159586). Conditions: recombinant PfPK6, Kinase-Glo ATP depletion luminescence. On the technique in general: Kinase-Glo reads ATP consumption through a luciferase reaction.
Sequence of Plasmodium falciparum protein kinase 6 (PK6, PF3D7_1337100) (Q8IDW1 1-305): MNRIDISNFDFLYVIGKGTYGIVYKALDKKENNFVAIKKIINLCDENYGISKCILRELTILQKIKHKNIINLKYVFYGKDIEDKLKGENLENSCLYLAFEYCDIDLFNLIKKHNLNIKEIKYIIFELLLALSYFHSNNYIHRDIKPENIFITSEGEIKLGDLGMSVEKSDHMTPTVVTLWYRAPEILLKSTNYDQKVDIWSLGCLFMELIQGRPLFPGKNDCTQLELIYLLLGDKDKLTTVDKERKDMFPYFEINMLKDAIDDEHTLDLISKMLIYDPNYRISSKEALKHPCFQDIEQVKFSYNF
Test [7] concerns the target Protein kinase 7 (PK7), Plasmodium falciparum 3D7 (PF3D7_0213400) (UniProt Q7YTF7). The experiment in a line: inhibition of Plasmodium PK7 catalytic activity – biochemical, TCAMS antimalarial set, Kinase-Glo luminescence (AID 1159587). Conditions: recombinant PfPK7, Kinase-Glo ATP depletion luminescence.
The target of test [8] is Calcium-dependent protein kinase 4 (Plasmodium falciparum (isolate 3D7)) (UniProt Q8IBS5). Put plainly: PfCDPK4 kinase inhibitors, biochemical, TCAMS library (AID 1159588; cut-off not given, nearly all actives have IC50 up to about 0.91 µM). The conditions noted are these: recombinant PfCDPK4, Kinase-Glo ATP depletion luminescence.
Sequence of Calcium-dependent protein kinase 4 (Plasmodium falciparum (isolate 3D7)) (Q8IBS5 whole entry, looked up): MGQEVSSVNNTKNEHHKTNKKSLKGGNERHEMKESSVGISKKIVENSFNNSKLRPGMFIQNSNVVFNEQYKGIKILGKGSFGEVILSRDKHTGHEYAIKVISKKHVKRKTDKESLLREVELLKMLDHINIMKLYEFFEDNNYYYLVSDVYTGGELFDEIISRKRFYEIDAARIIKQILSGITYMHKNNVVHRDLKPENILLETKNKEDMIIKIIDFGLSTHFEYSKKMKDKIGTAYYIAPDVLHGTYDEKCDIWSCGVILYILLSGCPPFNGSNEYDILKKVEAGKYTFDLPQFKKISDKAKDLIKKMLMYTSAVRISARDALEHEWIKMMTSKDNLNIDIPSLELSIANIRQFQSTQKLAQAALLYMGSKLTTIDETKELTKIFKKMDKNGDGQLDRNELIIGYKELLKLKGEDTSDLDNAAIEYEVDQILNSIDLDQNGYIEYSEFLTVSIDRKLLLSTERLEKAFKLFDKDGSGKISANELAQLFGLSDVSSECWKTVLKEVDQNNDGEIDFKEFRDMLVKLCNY

Sequence of Protein kinase 7 (PK7), Plasmodium falciparum 3D7 (PF3D7_0213400) (Q7YTF7 1-343): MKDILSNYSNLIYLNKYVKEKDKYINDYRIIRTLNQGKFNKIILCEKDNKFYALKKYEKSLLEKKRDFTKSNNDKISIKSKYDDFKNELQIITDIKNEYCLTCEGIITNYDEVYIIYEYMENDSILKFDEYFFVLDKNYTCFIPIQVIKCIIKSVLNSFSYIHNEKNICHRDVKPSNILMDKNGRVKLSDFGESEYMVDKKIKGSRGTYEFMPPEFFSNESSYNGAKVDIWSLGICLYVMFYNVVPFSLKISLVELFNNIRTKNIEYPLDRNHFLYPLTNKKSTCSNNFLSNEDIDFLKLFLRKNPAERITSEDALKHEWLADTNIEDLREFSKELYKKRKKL

Take `O=[N+]([O-])c1ccc(-c2ccc(C=NNc3nc(Nc4ccccc4)nc(Nc4ccccc4)n3)o2)cc1`: the growth inhibition in test [1] is 12%; in test [4], 91% (active). In addition, the inhibition in test [2] was -4%; in test [3], 1%. Further, the result in test [5], in test [6], in test [7] and in test [8] was inactive.
For `O=C(Nc1ccc(I)cc1)Nc1ccc(Cn2ncc(N3CCCNCC3)c(Cl)c2=O)cc1`, the growth inhibition in test [1] was 30%; in test [4], 86% (active). Further, the inhibition was 35% in test [2] and 0% in test [3]. Besides, the result in test [5], in test [6], in test [7] and in test [8] was inactive.
With `Cc1cc(C)cc(OCC(O)CN(Cc2cc(Cl)cc(Cl)c2)C(=O)Nc2ccc(Cl)cc2)c1` (stereo not given), the growth inhibition in test [1] was 43%; in test [4], 97% (active). The inhibition in test [2] is -9%; in test [3], -2%. In addition, the outcome in test [5], in test [6], in test [7] and in test [8] was inactive.
As for `COc1cc(Nc2nccc(N3CCC(NC(=O)C4COc5ccccc5O4)C3)n2)cc(OC)c1OC` (stereo not given), the growth inhibition is 58% (active) in test [1] and 90% (active) in test [4]. Moreover, the inhibition in test [2] and in test [3] was 5% in each case. The result in test [5], in test [6], in test [7] and in test [8] was inactive.
Take `COc1ccc(NC(=O)[C@H](CC(C)C)Nc2cc(C)nc(NCc3ccccc3C)n2)cc1`: the values for the growth inhibition in test [1] and in test [4] were 78% (active) and 101% (active), respectively. The inhibition is 12% in test [2] and 0% in test [3]. Moreover, the outcome in test [5], in test [6], in test [7] and in test [8] was inactive.
Regarding `Cc1c(C)n(C2CCCC2)c2ncnc(OC3CCN(CC(=O)NCC4CC4)CC3)c12`, the growth inhibition in test [1] and in test [4] was 89% (active) throughout. Further, the values for the inhibition in test [2] and in test [3] were 20% and 1%, respectively. Besides, the result in test [5], in test [6], in test [7] and in test [8] was inactive.
On to `NC(N)=NN=Cc1ccc2c(ccc3ccccc32)c1`, for which the growth inhibition in test [1] is 68% (active); in test [4] it was 100% (active). Besides, the inhibition was 9% in test [2] and 6% in test [3]. Besides, the result in test [5], in test [6], in test [7] and in test [8] was inactive.
In the case of `Cc1cc(NC(=O)c2ccco2)ccc1OC1CCN(Cc2ccc(C#N)cc2)CC1`, the growth inhibition was 89% (active) in test [1] and 92% (active) in test [4]. The inhibition in test [2] is 2%; in test [3], -1%. For the same molecule, the result in test [5], in test [6], in test [7] and in test [8] was inactive.
As to `O=C(NC1CCN(CCN2CCC(c3ccccc3C(F)(F)F)CC2)CC1)c1ccc(-c2ccc(Cl)cc2)cc1`, the growth inhibition in test [1] is 68% (active); in test [4], 101% (active). The inhibition in test [2] was 39%; in test [3] it was 4%. The result in test [5], in test [6], in test [7] and in test [8] was inactive.
On to `CC(C)C[C@@H](/C=N/N1CC(=O)NC1=O)NC(=O)[C@H](CC(C)C)NC(=O)c1ccc(OCCN2CCOCC2)cc1`, for which the growth inhibition in test [1] was 79% (active); in test [4] it was 94% (active). Further, the figures for the inhibition in test [2] and in test [3] were 11% and 1%, respectively. For the same molecule, the outcome in test [5], in test [6], in test [7] and in test [8] was inactive.
For `Cc1ccc(-c2cc3nc4c(c(NCCCn5ccnc5)n3n2)CCC4)cc1`, the growth inhibition in test [1] was 21%; in test [4], 94% (active). Further, the inhibition was 22% in test [2] and -2% in test [3]. The outcome in test [5], in test [6], in test [7] and in test [8] was inactive.
As for `CS(=O)(=O)c1ccc(-c2cnc(N)c(-c3cccc(O)c3)c2)cc1`, the growth inhibition was 97% (active) in test [1] and 98% (active) in test [4]. Besides, the inhibition was 48% in test [2] and -3% in test [3]. For the same molecule, the result in test [5], in test [6], in test [7] and in test [8] was inactive.
For the molecule `CN(C)Cc1cc(Nc2ccnc3cc(Cl)ccc23)ccc1O`, the growth inhibition in test [1] and in test [4] was 100% (active) in each case. The inhibition is 36% in test [2] and -3% in test [3]. The result in test [5], in test [6], in test [7] and in test [8] was inactive.
Regarding `O=C(Cc1cnc[nH]1)Nc1cccc(-c2ccc(-c3nc4ccc(C(F)(F)F)cc4[nH]3)cc2)c1`, the values for the growth inhibition in test [1] and in test [4] were 99% (active) and 102% (active), respectively. For the same molecule, the results for the inhibition in test [2] and in test [3] were 10% and -1%, respectively. Further, the result in test [5], in test [6], in test [7] and in test [8] was inactive.
`Cc1cccc2[nH]c(-c3ccc(-c4cccc(CNCc5cccc(N)c5)c4)cc3)nc12`: the growth inhibition is 87% (active) in test [1] and 101% (active) in test [4]. The inhibition in test [2] is 0%; in test [3] it was -4%. Besides, the result in test [5], in test [6], in test [7] and in test [8] was inactive.
Consider `O=C(Nc1cccc(CN2CCCN(CCc3ccccc3)CC2)c1)c1ccc(Cl)c(Cl)c1`, for which the growth inhibition in test [1] is 15%; in test [4] it was 86% (active). Moreover, the inhibition in test [2] is 41%; in test [3], -5%. In addition, the outcome in test [5], in test [6], in test [7] and in test [8] was inactive.
In the case of `O=C(/C=C/c1ccc(Cl)c(Cl)c1)NCCCCCN1CCCN(C(=O)Nc2cc(Cl)cc(Cl)c2)CC1`, the growth inhibition is 4% in test [1] and 96% (active) in test [4]. The inhibition in test [2] was 53% (active); in test [3], 6%. For the same molecule, the result in test [5], in test [6], in test [7] and in test [8] was inactive.
Turning to `CC(Oc1ccc(Cl)cc1)C(=O)NCCC1CCN(CCCCCNC(=O)/C=C/c2ccc(Cl)c(Cl)c2)CC1` (stereo not given), the growth inhibition in test [1] is 20%; in test [4], 89% (active). In addition, the results for the inhibition in test [2] and in test [3] were 48% and -5%, respectively. Also, the outcome in test [5], in test [6], in test [7] and in test [8] was inactive.
On to `O=S(=O)(Nc1cccc(CCN2CCCCC2CCN2CCCC2)c1)c1ccc2ccccc2c1` (stereo not given), for which the growth inhibition in test [1] was 40%; in test [4] it was 91% (active). Moreover, the inhibition in test [2] is 22%; in test [3] it was -2%. In addition, the result in test [5], in test [6], in test [7] and in test [8] was inactive.
As to `Cc1cc(-c2cc3nc4c(c(=O)n3[nH]2)CCCC4)c(C)o1`, the growth inhibition in test [1] is 82% (active); in test [4], 94% (active). Also, the inhibition in test [2] was 4%; in test [3] it was -4%. Moreover, the outcome in test [5], in test [6], in test [7] and in test [8] was inactive.
